Records with an inconclusive call do not appear. Activity calls are given as the source filed them. Unless noted, calls come from the whole dose curve; as a rule, active = well fitted curve in the direction sought with a large enough effect in the repeat runs; inconclusive = weak or mixed curves; inactive = no such curve, though single readings can be large; an effect the other way counts as inactive or inconclusive.
Columns and labels:
[1] = target: Luciferin 4-monooxygenase (Photinus pyralis) (UniProt P08659); assay: qHTS assay to identify small molecule inhibitors of firefly luciferase (AID 1224835); note: nearly all actives have a fitted effect of over 25% in size
Summary of the method: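 Inhibition of purified Photinus luciferase is measured by luminescence. Substrate levels (D-luciferin, ATP) sit at their KM values. Each compound is tested in a concentration series.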

[2] = qHTS assay to identify small molecule agonists of the constitutive androstane receptor (CAR) signaling pathway - cell viability counter screen (AID 1224836); note: nearly all actives have a fitted effect of over 45% in size
Summary of the method: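 23 h treatment, 37 C, 5% CO2. Cell line: HepG2 stably expressing hCAR with a CYP2B6-2.2kb construct. Co-treatment: PK11195, 0.75 uM final. Read-out: CellTiter-Fluor fluorescence intensity.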

[3] = qHTS assay to identify small molecule antagonists of the constitutive androstane receptor (CAR) signaling pathway - cell viability counter screen (AID 1224837); note: nearly all actives have a fitted effect of over 45% in size
Summary of the method: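 Counter screen run in HepG2-CYP2B6-hCAR cells: 4 hr settle, compound titration (15 concentrations) with 50 nM CITCO, 23 hr at 37 C/5% CO2, CellTiter-Fluor fluorescence.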

[4] = target: Nuclear receptor subfamily 1 group I member 3 (Homo sapiens) (UniProt Q14994); assay: qHTS assay to identify small molecule antagonists of the constitutive androstane receptor (CAR) signaling pathway (AID 1224838);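 note: HepG2 cells stably expressing hCAR with CYP2B6 luciferase reporter stimulated by CITCO; nearly all actives have a fitted effect of over 40% in size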
Summary of the method: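 Cell line: HepG2 double-stable for hCAR and CYP2B6-2.2kb reporter. Agonist: CITCO, 50 nM final. Compounds: 15 concentrations, 24 h, 37 C. Detection: ONE-Glo luminescence.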

[5] = target: Nuclear receptor subfamily 1 group I member 3 (Homo sapiens) (UniProt Q14994); assay: qHTS assay to identify small molecule agonists of the constitutive androstane receptor (CAR) signaling pathway (AID 1224839);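 note: HepG2 cells stably carrying human CAR and a CYP2B6 luciferase reporter; nearly all actives have a fitted effect of over 15% in size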
Summary of the method: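 Compounds tested at 15 concentrations on HepG2 cells stably harbouring hCAR and CYP2B6-2.2kb reporter constructs, co-treated with PK11195 (0.75 uM final), 24 h at 37 C; luminescent reporter signal quantified.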

[6] = qHTS assay to identify small molecule antagonists of the estrogen related receptor signaling pathway with the pleiotropic PPARgamma coactivator (PGC) from Tox21 10K library - cell viability counter screen (AID 1224840; active = well fitted cell-killing curve with a large enough effect in the repeat runs, not every such curve was filed as active; note: nearly all actives have a fitted effect of over 40% in size)
Summary of the method: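 Following seeding of 2,000 PGC/ERR cells/well and 6 hours' incubation, test compounds were delivered in DMSO. The plates then sat 17.5 hours at 37 C before a fluorogenic live-cell protease reagent (CellTiter-Fluor) was read after 30 min.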

[7] = qHTS assay to identify small molecule agonists of the estrogen related receptor signaling pathway with the pleiotropic PPARgamma coactivator (PGC) from Tox21 10K library (AID 1224842); note: nearly all actives have a fitted effect of over 15% in size
Summary of the method: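 Luminescence from One-Glo (30 min, room temperature) measured after PGC/ERR cells had 18 h at 37 C with pinned compound (23 nL in DMSO). Cells had been seeded at 2,000 per well and pre-incubated 6 h.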

[8] = qHTS assay to identify small molecule agonists of the hypoxia (HIF-1) signaling pathway - cell viability counter screen (AID 1224844; calls by dose curve; note: nearly all actives have a fitted effect of over 50% in size)
Summary of the method: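 Cells (HRE-bla ME-180, 2,000 per well) sat 5 hrs at 37C, got compound for 17 hrs, were read for CCF4-AM FRET, and were finally lysed with CellTiter-Glo for a 30 min room-temperature luminescence read.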

[9] = qHTS assay to identify small molecule agonists of H2AX (AID 1224845; active = well fitted activation curve with a large enough effect in the signal ratio in the repeat runs, not every such curve was filed as active; the % refers to the signal ratio)
Summary of the method: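 Phospho-H2AX Ser139 measured by HTRF (ex 320 nm; em 665 and 620 nm) after 24 hr antibody incubation. Compounds, 15 concentrations, 0.76% DMSO, were applied to CHO-K1 cells for 3hr at 37C before lysis.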

[10] = qHTS assay to identify small molecule agonists of the hypoxia (HIF-1) signaling pathway (AID 1224846; active = well fitted activation curve with a large enough effect in the signal ratio in the repeat runs, not every such curve was filed as active; the % refers to the signal ratio)
Summary of the method: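 A low-serum medium (0.5% dialyzed FBS) holding 2,000 HRE-bla ME-180 cells per well is preincubated for 5 hrs, dosed with compounds by pintool, and kept a further 17 hrs at 37C, 5% CO2 before CCF4-AM FRET detection of beta-lactamase.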

[11] = qHTS assay to identify small molecule agonists of H2AX - cell viability counter screen (AID 1224847; calls by dose curve; note: top concentration of the series differs between compounds; nearly all actives have a fitted effect of over 30% in size)
Summary of the method: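 Compounds tested at 15 concentrations were incubated 3 hr at 37C with wild-type CHO-K1 cells; cellular ATP-based luminescence (CellTiter-Glo) indicated viability.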

[12] = qHTS assay to identify small molecule agonists of the estrogen related receptor (ERR) signaling pathway from Tox21 library (AID 1224849; calls by dose curve; note: nearly all actives have a fitted effect of over 15% in size); settings: ERR reporter cell line, ONE-Glo luciferase, 18 h; at 92.4 µM (top of the series) unless noted
Summary of the method: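 Screening used an NTP-provided ERR luciferase cell line. Compounds in DMSO were added 6 h after seeding and left 18 h at 37 C before a 30 min ONE-Glo step and luminescence reading.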

[13] = qHTS RealTime-Glo MT Cell Viability Assay in HEK293 cells - 32 hour (AID 1224868); note: top concentration of the series differs between compounds; nearly all actives have a fitted effect of over 50% in size
Summary of the method: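 Tox21 10K qHTS, HEK293, 600 cells/well, RealTime-Glo reagent co-dispensed with cells; 5 h preincubation, compound by pintool, 37 C, luminescence at 0–40 h.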

[14] = A CellTox Green Cytotoxicity Assay to monitor cytotoxicity in HEK293 cells - 0 hour (AID 1224869); note: nearly all actives have a fitted effect of over 50% in size
Summary of the method: (§1)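 Fluorescence intensity, read at 0, 8, 16, 24, 32 and 40 h of compound treatment, reflected dye binding to DNA of dead HEK293 cells; compounds (23 nL, DMSO) were added 5 h after plating cells with reagent.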

[15] = qHTS RealTime-Glo MT Cell Viability Assay in HepG2 cells - 40 hour (AID 1224870); note: nearly all actives have a fitted effect of over 50% in size
Summary of the method: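 Real-time viability: cells seeded at 600 per well together with NanoLuc and cell-permeant prosubstrate, compounds added after 5 h incubation. Luminescence tracked at 0, 8, 16, 24, 32 and 40 h of exposure.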

[16] = A CellTox Green Cytotoxicity Assay to monitor cytotoxicity in HEK293 cells - 40 hour (AID 1224871); note: nearly all actives have a fitted effect of over 45% in size
Summary of the method: as §1

[17] = qHTS assay to identify small molecule antagonists of the estrogen related receptor signaling pathway with the pleiotropic PPARgamma coactivator (PGC) from Tox21 10K library (AID 1224841; call rule not given here)
Summary of the method: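 qHTS antagonist format: PGC/ERR cells, 2k/well, compound in DMSO by pin transfer after 6 h attachment, 18 h treatment at 37 C, One-Glo luminescence read at 30 min.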

[18] = target: Thyrotropin receptor (Homo sapiens) (UniProt P16473); assay: qHTS assay to identify small molecule agonists of the thyroid stimulating hormone receptor (TSHR) signaling pathway (AID 1224843; calls by dose curve; note: nearly all actives have a fitted effect of over 45% in size)
Summary of the method: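 HEK293 cells stably bearing the thyrotropin receptor were plated at 800 cells/well and challenged with compound (30 min, RT). Accumulated cAMP was quantified via cAMP-d2 competing for cryptate-tagged antibody.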

[19] = qHTS RealTime-Glo MT Cell Viability Assay in HepG2 cells - 24 hour (AID 1224867); note: nearly all actives have a fitted effect of over 50% in size
Summary of the method: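 Cells + NanoLuc/prosubstrate dispensed (600 cells/well) → 5 h at 37 C/5% CO2 → compounds in DMSO transferred → 40 h incubation at 37 C, luminescence read at 0, 8, 16, 24, 32, 40 h.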

[20] = qHTS assay to identify small molecule antagonists of the estrogen related receptor (ERR) signaling pathway from Tox21 library (AID 1224848); note: nearly all actives have a fitted effect of over 50% in size
Summary of the method: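 Reading was by luminescence 30 min after ONE-Glo addition. Before that, ERR cells at 2,000 per well had rested 6 h at 37 C/5% CO2 and then received pin-tooled compounds in DMSO for 18 h at 37 C.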
% is set by controls: 0 for no effect and ±100 for the full control effect.

Thyrotropin receptor (Homo sapiens), sequence (P16473 whole entry, looked up): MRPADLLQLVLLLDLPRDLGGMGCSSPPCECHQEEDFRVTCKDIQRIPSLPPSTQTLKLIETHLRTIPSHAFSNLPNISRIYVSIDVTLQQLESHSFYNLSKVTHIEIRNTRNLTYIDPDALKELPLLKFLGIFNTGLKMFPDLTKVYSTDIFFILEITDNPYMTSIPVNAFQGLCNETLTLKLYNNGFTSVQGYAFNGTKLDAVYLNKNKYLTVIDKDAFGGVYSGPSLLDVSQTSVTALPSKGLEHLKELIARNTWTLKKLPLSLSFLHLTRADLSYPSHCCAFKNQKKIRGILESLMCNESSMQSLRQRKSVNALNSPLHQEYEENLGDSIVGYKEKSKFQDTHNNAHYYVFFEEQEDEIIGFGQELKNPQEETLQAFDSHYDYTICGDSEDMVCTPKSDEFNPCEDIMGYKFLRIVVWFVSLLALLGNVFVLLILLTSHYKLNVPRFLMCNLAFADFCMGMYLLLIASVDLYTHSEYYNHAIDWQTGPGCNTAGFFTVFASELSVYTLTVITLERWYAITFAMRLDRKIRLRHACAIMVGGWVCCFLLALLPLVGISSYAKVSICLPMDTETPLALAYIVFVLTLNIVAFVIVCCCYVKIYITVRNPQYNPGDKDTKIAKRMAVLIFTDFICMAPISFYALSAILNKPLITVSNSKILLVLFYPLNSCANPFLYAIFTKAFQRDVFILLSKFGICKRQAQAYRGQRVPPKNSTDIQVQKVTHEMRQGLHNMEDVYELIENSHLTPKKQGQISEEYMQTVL
Luciferin 4-monooxygenase (Photinus pyralis), sequence (P08659 whole entry, looked up): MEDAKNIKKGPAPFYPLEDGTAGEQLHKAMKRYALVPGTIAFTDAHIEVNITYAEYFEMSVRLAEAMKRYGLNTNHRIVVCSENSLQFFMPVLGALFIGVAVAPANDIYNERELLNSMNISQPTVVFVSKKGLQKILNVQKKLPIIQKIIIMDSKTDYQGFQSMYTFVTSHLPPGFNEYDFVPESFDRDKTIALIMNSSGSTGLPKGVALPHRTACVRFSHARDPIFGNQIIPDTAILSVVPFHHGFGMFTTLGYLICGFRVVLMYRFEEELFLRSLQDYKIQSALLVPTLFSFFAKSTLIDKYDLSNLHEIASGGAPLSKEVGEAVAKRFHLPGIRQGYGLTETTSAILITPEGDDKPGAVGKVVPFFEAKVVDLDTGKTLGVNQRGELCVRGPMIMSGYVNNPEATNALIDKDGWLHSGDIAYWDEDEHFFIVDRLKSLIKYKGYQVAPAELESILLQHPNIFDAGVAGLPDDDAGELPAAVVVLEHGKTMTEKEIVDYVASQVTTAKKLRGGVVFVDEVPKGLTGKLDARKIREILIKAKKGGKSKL
Nuclear receptor subfamily 1 group I member 3 (Homo sapiens), sequence (Q14994 whole entry, looked up): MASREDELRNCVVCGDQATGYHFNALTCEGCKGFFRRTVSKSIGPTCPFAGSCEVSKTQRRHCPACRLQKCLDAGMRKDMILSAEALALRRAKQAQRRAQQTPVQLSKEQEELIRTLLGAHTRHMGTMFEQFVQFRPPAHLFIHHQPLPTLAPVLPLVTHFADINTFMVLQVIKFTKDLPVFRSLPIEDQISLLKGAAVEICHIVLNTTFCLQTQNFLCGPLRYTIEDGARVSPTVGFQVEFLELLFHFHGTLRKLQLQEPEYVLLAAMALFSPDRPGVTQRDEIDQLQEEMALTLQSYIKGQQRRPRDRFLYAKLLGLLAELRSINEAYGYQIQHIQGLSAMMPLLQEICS

Cc1ccc(S(=O)(=O)O)c(C)c1
inactive: Potency [1] | Potency [2] | Potency [3] | outcome [4] | Potency [5] | outcome [6] | outcome [7] | outcome [8] | outcome [9] | outcome [10] | Potency [11] | activity change, positive = activation [12] 16.9% | Potency [13] | outcome [14] | outcome [15] | Potency [16]

C=C1CC/C=C(\C)CC[C@@H]2[C@@H]1CC2(C)C
inactive: Potency [1] | Potency [2] | Potency [3] | outcome [4] | Potency [5] | outcome [6] | Potency [17] | outcome [7] | Potency [18] | outcome [8] | outcome [9] | outcome [10] | Potency [11] | activity change, positive = activation [12] 0.265% | outcome [19] | Potency [13] | outcome [14] | outcome [15] | Potency [16]

O=C(O)c1cc(Cl)cc([N+](=O)[O-])c1Cl
inactive: Potency [1] | Potency [2] | Potency [3] | outcome [4] | Potency [5] | outcome [6] | outcome [7] | Potency [18] | outcome [8] | outcome [9] | outcome [10] | Potency [11] | Potency [20] | activity change, positive = activation [12] -9.65% | outcome [19] | Potency [13] | outcome [14] | outcome [15] | Potency [16]

C=C(C)C(=O)OCCNC(C)(C)C
inactive: Potency [1] | Potency [2] | Potency [3] | outcome [4] | Potency [5] | outcome [6] | outcome [7] | Potency [18] | outcome [8] | outcome [9] | outcome [10] | Potency [11] | Potency [20] | activity change, positive = activation [12] -2.14% | outcome [19] | Potency [13] | outcome [15] | Potency [16]

CC(C)(C)NC(N)=O
inactive: Potency [1] | Potency [2] | Potency [3] | outcome [4] | Potency [5] | outcome [6] | outcome [7] | outcome [8] | outcome [9] | outcome [10] | Potency [11] | Potency [20] | activity change, positive = activation [12] 2.65% | Potency [13] | outcome [14] | outcome [15] | Potency [16]

CCOc1cc(NC(C)=O)ccc1C(=O)OC
inactive: Potency [1] | Potency [2] | Potency [3] | outcome [4] | Potency [5] | outcome [6] | Potency [17] | outcome [7] | Potency [18] | outcome [8] | outcome [9] | outcome [10] | Potency [11] | activity change, positive = activation [12] -6.13% [at 42.5 µM] | outcome [19] | Potency [13] | outcome [14] | outcome [15] | Potency [16]

ClCCCl
inactive: Potency [1] | Potency [2] | Potency [3] | outcome [4] | Potency [5] | outcome [6] | outcome [7] | outcome [8] | outcome [9] | outcome [10] | Potency [11] | Potency [20] | activity change, positive = activation [12] 12.2% | outcome [19] | Potency [13] | outcome [14] | outcome [15] | Potency [16]

CCNC(=O)C1CC(C)CCC1C(C)C (centres undefined)
inactive: Potency [1] | Potency [2] | Potency [3] | outcome [4] | Potency [5] | outcome [6] | Potency [17] | outcome [7] | outcome [8] | outcome [9] | outcome [10] | Potency [11] | activity change, positive = activation [12] -8.38% | outcome [19] | Potency [13] | outcome [14] | outcome [15] | Potency [16]

COCCOCCOCCOCCOCCO
inactive: Potency [1] | Potency [2] | Potency [3] | outcome [4] | Potency [5] | outcome [6] | Potency [17] | outcome [7] | Potency [18] | outcome [8] | outcome [9] | outcome [10] | Potency [11] | Potency [20] | activity change, positive = activation [12] 2.08% | outcome [19] | Potency [13] | outcome [14] | outcome [15] | Potency [16]

C[Si](C)=O
inactive: activity change, negative = inhibition [1] 5.26% [at 10.5 µM] | viability change, negative = cytotoxic [2] 2.34% [at 8.39 µM] | activity change, negative = cytotoxicity [3] 1.39% [at 8.39 µM] | activity, negative = inhibition [4] -3.72% [at 8.39 µM] | activation [5] -0.11% [at 8.39 µM] | viability change, negative = cytotoxic [6] 10.2% [at 8.39 µM] | activity, negative = inhibition [17] -4.65% [at 8.39 µM] | activation [7] -1.46% [at 8.39 µM] | activation [18] 1.85% [at 8.39 µM] | activity change, negative = cytotoxicity [8] 3.37% [at 6.97 µM] | activation (H2AX phosphorylation) [9] -1.6% [at 14 µM] | activation [10] -1.19% [at 7.01 µM] | activity change, negative = cytotoxicity [11] -6.59% [at 14 µM] | activity change, positive = activation [12] 0.654% [at 8.39 µM] | activity change, negative = cytotoxicity [19] 0.943% [at 6.97 µM] | activity change, negative = cytotoxic [13] 1.65% [at 6.97 µM] | cytotoxicity [14] 2.11% [at 6.97 µM] | activity change, negative = cytotoxic [15] -3.86% [at 6.97 µM] | cytotoxicity increase [16] 12.6% [at 6.97 µM]

COc1ccc(Br)c(C)c1
inactive: Potency [1] | Potency [2] | Potency [3] | outcome [4] | Potency [5] | outcome [6] | outcome [7] | outcome [8] | outcome [9] | outcome [10] | Potency [11] | activity change, positive = activation [12] -0.068% | outcome [19] | Potency [13] | outcome [14] | outcome [15] | Potency [16]

CC(=O)N[C@@H](CCC(=O)O)C(=O)O
inactive: Potency [1] | Potency [2] | Potency [3] | outcome [4] | Potency [5] | outcome [6] | Potency [17] | outcome [7] | outcome [8] | outcome [9] | outcome [10] | Potency [11] | Potency [20] | activity change, positive = activation [12] 5.46% [at 42.5 µM] | outcome [19] | Potency [13] | outcome [14] | outcome [15] | Potency [16]
